From PubChem BioAssay (Tox21)
Several values for one entry are separate records, joined by “and”; a condition that tells them apart may be missing. Equal values may be shown once. Inconclusive results are not listed. A call without a number means that no potency is given here. More than one record can exist for a structure, and the calls need not agree. Activity calls are given as the source filed them. Calls follow the shape of the dose curve; as a rule, active = well fitted curve in the direction sought with a large enough effect in the repeat runs; inconclusive = weak or mixed curves; inactive = no such curve, though single readings can be large; an effect the other way counts as inactive or inconclusive.

Assays:
[1] = Human pregnane X receptor (PXR) small molecule agonists, qHTS cell viability counter screen (AID 1346977); also: nearly all actives have a fitted effect of over 50% in size
Method in brief: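 HepG2 cells stably carrying the PXR-Luc reporter are cultured with 5% charcoal-stripped FBS and treated with compounds for 24hr. CellTiter-Fluor is added at 23hr and fluorescence is read after 1hr.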

[2] = Caspase-3/7 induction in HepG2 cells by small molecules, qHTS assay (AID 1346978); also: nearly all actives have a fitted effect of over 15% in size
Method in brief: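 Wild-type HepG2 cells, 2,000/well, settled 5 hr at 37 C and 5% CO2, then compound-treated for 17 hr; caspase-3/7 activity read by luminescent Caspase-Glo 3/7 after 30 min at room temperature.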

[3] = Caspase-3/7 induction in CHO-K1 cells by small molecules, qHTS assay (AID 1346980); also: nearly all actives have a fitted effect of over 15% in size
Method in brief: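 Wild-type CHO-K1 cells exposed to compounds for 17hr at 37 C, 5% CO2. Caspase-3/7 activity then measured by Caspase-Glo 3/7 luminescence after 30min at room temperature.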

[4] = Caspase-3/7 induction in HepG2 cells by small molecules, qHTS cell viability counter screen (AID 1346981); also: nearly all actives have a fitted effect of over 30% in size
Method in brief: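 Cell viability is measured as a cytotoxicity counter screen alongside the Caspase-Glo 3/7 readout in identical wells. Wild-type HepG2 cells are treated with test compounds for 16 hr at 37 C before CellTiter-Fluor addition and a 1-hr incubation.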

[5] = biological target: Nuclear receptor subfamily 1 group I member 2 (Homo sapiens) (UniProt O75469); experiment: Human pregnane X receptor (PXR) small molecule agonists, qHTS assay (AID 1346982); also: nearly all actives have a fitted effect of over 35% in size
Nuclear receptor subfamily 1 group I member 2 (Homo sapiens), sequence (O75469 whole entry, looked up): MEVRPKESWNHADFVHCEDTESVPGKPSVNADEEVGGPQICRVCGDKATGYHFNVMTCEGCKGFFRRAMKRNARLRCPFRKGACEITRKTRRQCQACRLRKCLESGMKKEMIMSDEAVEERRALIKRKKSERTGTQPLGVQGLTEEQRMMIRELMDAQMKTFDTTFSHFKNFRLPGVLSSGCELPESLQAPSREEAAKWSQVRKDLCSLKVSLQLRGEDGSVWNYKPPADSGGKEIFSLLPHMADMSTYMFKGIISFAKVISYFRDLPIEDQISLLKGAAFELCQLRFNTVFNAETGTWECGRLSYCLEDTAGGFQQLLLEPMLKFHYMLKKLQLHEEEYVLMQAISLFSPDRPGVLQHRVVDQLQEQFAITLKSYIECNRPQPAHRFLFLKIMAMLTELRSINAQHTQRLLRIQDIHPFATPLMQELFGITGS
Method in brief: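 Cells: HepG2 stably carrying PXR-Luc. Medium held 5% charcoal-stripped FBS. Compounds in DMSO added after 5 hr plating, incubated 24 hr, then luminescence quantified with ONE-Glo.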

[6] = biological target: Cytochrome P450 2D6 (Homo sapiens) (UniProt P10635); experiment: Cytochrome P450 Family 2 Subfamily D Member 6 (CYP2D6) small molecule antagonists: luciferase reporter qHTS assay (AID 1671196); also: nearly all actives have a fitted effect of over 50% in size
Cytochrome P450 2D6 (Homo sapiens), sequence (P10635 whole entry, looked up): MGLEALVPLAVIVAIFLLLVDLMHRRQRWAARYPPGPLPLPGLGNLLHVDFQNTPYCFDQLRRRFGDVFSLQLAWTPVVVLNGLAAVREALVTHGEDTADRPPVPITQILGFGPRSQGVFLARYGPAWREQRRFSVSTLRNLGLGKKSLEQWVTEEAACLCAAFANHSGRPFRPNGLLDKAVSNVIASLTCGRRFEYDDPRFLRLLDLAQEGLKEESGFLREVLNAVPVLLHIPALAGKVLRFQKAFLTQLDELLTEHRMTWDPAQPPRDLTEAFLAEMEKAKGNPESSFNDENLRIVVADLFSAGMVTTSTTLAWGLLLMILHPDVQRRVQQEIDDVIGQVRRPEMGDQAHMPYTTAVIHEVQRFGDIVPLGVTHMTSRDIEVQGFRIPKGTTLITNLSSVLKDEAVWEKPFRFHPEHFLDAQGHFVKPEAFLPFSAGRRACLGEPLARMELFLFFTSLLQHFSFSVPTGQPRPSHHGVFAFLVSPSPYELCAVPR
Method in brief: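 Enzyme and proluciferin substrate were first combined with test chemical for 10 min at room temperature. Adding NADPH regeneration solution started a 1 h reaction, stopped with luciferin detection reagent and read by luminescence 20 min later.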

[7] = biological target: Nuclear receptor subfamily 1 group I member 2 (Homo sapiens) (UniProt O75469); experiment: CYP3A4 induction through human pregnane X receptor (PXR) by small molecules, qHTS assay (AID 1346984); also: nearly all actives have a fitted effect of over 40% in size
Method in brief: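 Quantitative HTS in DPX-2 cells, i.e. HepG2 transfected with PXR response element and CYP3A4-promoter luciferase. Compounds in DMSO incubated 24hr at 37C; then P450-Glo CYP3A4 substrate, 3uM final, 3hr; One-Glo luminescence.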

[8] = biological target: Nuclear receptor subfamily 1 group I member 2 (Homo sapiens) (UniProt O75469); experiment: Human pregnane X receptor (PXR) activation by small molecules, qHTS assay (AID 1346985); also: nearly all actives have a fitted effect of over 40% in size
Method in brief: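 DPX-2 cells (HepG2 co-transfected with a PXR response element and a CYP3A4-promoter luciferase construct) were seeded at 2,000 per well, rested 5 hr at 37C, then exposed to DMSO-dissolved compounds for 24 hr. Activation was read as luciferase luminescence.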

[9] = biological target: Nuclear receptor subfamily 1 group I member 2 (Rattus norvegicus) (UniProt Q9R1A7); experiment: Rat pregnane X receptor (rPXR) activation by small molecules, qHTS assay (AID 1346983); settings: rPXR luciferase reporter cells, One-Glo luminescence, 24 h; max activation: stronger effect = higher value; also: nearly all actives have a fitted effect of over 20% in size
Nuclear receptor subfamily 1 group I member 2 (Rattus norvegicus), sequence (Q9R1A7 whole entry, looked up): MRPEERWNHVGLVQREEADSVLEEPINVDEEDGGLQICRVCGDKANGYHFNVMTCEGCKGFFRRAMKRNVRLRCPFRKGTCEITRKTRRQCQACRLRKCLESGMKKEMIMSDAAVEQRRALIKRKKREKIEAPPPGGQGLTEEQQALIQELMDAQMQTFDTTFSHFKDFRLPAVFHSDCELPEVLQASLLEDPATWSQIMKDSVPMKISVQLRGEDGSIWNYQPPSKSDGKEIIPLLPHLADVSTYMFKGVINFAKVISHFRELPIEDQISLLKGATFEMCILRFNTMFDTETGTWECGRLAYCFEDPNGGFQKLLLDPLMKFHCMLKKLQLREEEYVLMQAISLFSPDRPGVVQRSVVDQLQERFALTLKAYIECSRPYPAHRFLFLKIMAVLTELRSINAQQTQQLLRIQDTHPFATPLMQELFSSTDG
Method in brief: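 Cell-based rPXR activation assay: rPXR cells, 2,000 per well, rested 5hr at 37 C, then exposed to compounds in DMSO for 24 hr at 37 C. Luciferase activity read by One-Glo luminescence after 30 min at room temperature.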
Potency is read from the fitted curve at half-maximal effect.

Row | SMILES | Potency [1] | Potency [2] | Potency [3] | Potency [4] | Potency [5] | Potency [6] | Potency [7] | Potency [8] | Potency [9] | max activation [9]
1 | COc1ccc(OC(=O)N(CC(=O)O)Cc2ccc(OCCc3nc(-c4ccccc4)oc3C)cc2)cc1 | inactive | inactive | inactive | inactive | inactive | inactive |  |  |  | 
2 | CCCCCCCC/C=C\CCCCCCCCCCCC(=O)O | inactive | inactive | inactive | inactive | inactive | inactive |  |  |  | 
3 | CCCC(=O)C(=O)O | inactive | inactive | inactive | inactive |  | 35.6 µM (active) |  |  |  | 
4 | O=C(O)c1cccc(-c2noc(-c3ccccc3F)n2)c1 | inactive | inactive | inactive | inactive | 0.006 µM (active) | 3.47 µM (active) | inactive | inactive |  | 
5 | CCCCCCCCCCC(=O)O | inactive | inactive | inactive | inactive |  | inactive |  |  |  | 
6 | C[C@@H]1CC(=O)NN=C1c1ccc(NN=C(C#N)C#N)cc1 | 16.8 µM (active) and 21.1 µM (active) | 29.8 µM (active) | inactive and 13.3 µM (active) | 18.8 µM (active) and 23.7 µM (active) |  | inactive | inactive | inactive | 14.1 µM (active) | 
7 | O=C(O)C[C@H](NC(=O)OCc1ccccc1)C(=O)O | inactive | inactive | inactive | inactive | inactive | inactive |  |  |  | 
8 | OCCOCC#CCOCCO | inactive | inactive | inactive | inactive |  | inactive |  |  |  | 
9 | Cc1ccc(OC(=O)c2ccccc2O)cc1 | inactive | inactive | inactive | inactive | inactive | inactive |  |  |  | 
10 | O=C(/C=C/c1ccccc1)OCCc1ccccc1 | inactive | inactive | inactive | inactive | inactive | inactive |  |  |  | 
11 | CC1CC(C)C(=O)C1=O (stereo unspecified) | inactive | inactive | inactive | inactive |  | inactive |  |  |  | 
12 | Cc1ccc(Cl)c(Nc2ccccc2C(=O)O)c1Cl | inactive | inactive | inactive | inactive |  |  | inactive | inactive |  | 0.813% (inactive)
13 | COc1cc(N)c(Cl)cc1C(=O)NC1CCN(CCCOc2ccc(F)cc2)CC1OC (stereo unspecified) | 29.8 µM (active) | inactive | inactive |  | inactive |  |  | inactive |  | -2.9% (inactive)
14 | CC1(C)S[C@@H]2[C@H](NC(=O)C(c3ccccc3)S(=O)(=O)O)C(=O)N2[C@H]1C(=O)O (stereo partly specified) | inactive | inactive | inactive | inactive |  | inactive |  |  |  | 
15 | Oc1c(I)cc(I)c2cccnc12 | inactive | inactive | inactive | inactive |  | inactive |  |  |  | 
16 | NNC(=O)CP(=O)(c1ccccc1)c1ccccc1 | inactive | inactive | inactive | inactive | inactive |  | inactive | inactive |  | 
17 | CN1C(C(=O)Nc2ccccn2)=C(O)c2sccc2S1(=O)=O | inactive | inactive | inactive | inactive |  |  | inactive | inactive |  | -1.49% (inactive)
18 | CCCCCCNC(=O)n1cc(F)c(=O)[nH]c1=O | inactive | inactive | inactive |  | 15 µM (active) |  | 0.794 µM (active) |  |  | -10.4% (inactive)
19 | CCn1cc(C(=O)O)c(=O)c2cc(F)c(N3CCNCC3)cc21 | inactive | inactive | inactive | inactive |  |  | inactive |  |  | 7.46% (inactive)
20 | O=C(O)c1ccc(OCCCOc2ccc(C(=O)O)cc2)cc1 | inactive | inactive | inactive | inactive | inactive |  | inactive | inactive |  | -2.11% (inactive)
21 | Nc1cccc2c1CN(C1CCC(=O)NC1=O)C2=O (stereo unspecified) | inactive | inactive | inactive | inactive | inactive |  |  | inactive |  | -1% (inactive)
22 | CC(CN(C)C)C(C)(O)Cc1ccc(Cl)cc1 (stereo unspecified) | inactive | inactive | inactive | inactive | inactive | 6.17 µM (active) |  | inactive |  | -1.26% (inactive)
23 | C1COC1 | inactive | inactive | inactive | inactive | inactive | inactive |  |  |  | 
24 | CN1CC(=O)N2[C@H](c3ccc4c(c3)OCO4)c3[nH]c4ccccc4c3C[C@@H]2C1=O | inactive | inactive | inactive | inactive |  | inactive |  |  |  | 0.614% (inactive)
25 | CCCCC(CC)CN (stereo unspecified) | inactive | inactive | inactive | inactive |  | 36.2 µM (active) |  |  |  | 
26 | CN1CCCC(n2nc(Cc3ccc(Cl)cc3)c3ccccc3c2=O)CC1 (stereo unspecified) | 13.3 µM (active) | inactive | inactive | 26.6 µM (active) | 5.31 µM (active) | 1.1 µM (active) | 28.2 µM (active) | 20 µM (active) |  | -1.86% (inactive)
27 | O=C1Cc2ccccc2N1c1c(Cl)cccc1Cl | inactive | inactive | inactive |  | 9.69 µM (active) |  |  |  |  | 
28 | CCCC(C(=O)OCCN(CC)CC)(c1ccccc1)c1ccccc1 | 26.6 µM (active) | inactive | inactive |  |  | 0.275 µM (active) | 10 µM (active) | 15.8 µM (active) | 22.4 µM (active) | 
29 | CC(=O)c1cc2ccccc2s1 | inactive | inactive | inactive | inactive | inactive | inactive |  |  |  | 
30 | O=C1c2ccccc2C(=O)C1c1nc2ccccc2c(Br)c1O | inactive | inactive | inactive |  | 61.1 µM (active) | inactive |  |  |  | 
